Drawing on the supplement of paper PMC6555819, this text covers PBM binding z-score for 40 sequences.

The assay concerns VDR:RXRa (NR concentration 270 nM, RXRa partner concentration 90 nM). Description: PBM binding z-score (relative to random genomic background probes); higher = stronger binding; sequences stand for … in GC…GCGATTGACAGCGTAGAATGAAGG
As to the method:
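Protein-binding microarray (Agilent 4x180K custom design, double-stranded 60-nt probes: 5' GC cap, 34-nt variable region, 24-nt constant primer region; full probe sequence given). Purified or IVT nuclear receptor:RXRα heterodimers (3:1 NR:RXRα, mostly 270:90 nM) or homodimers were incubated for 1 h in PBS with 2% milk and no ligand, then detected with Alexa488 antibodies. Fluorescence from o1-orientation probes (~5 replicates averaged) was converted to z-scores against 500 random hg19 background probes. Variable regions are seed direct-repeat (DR0–DR5) sites, all their single-nucleotide variants and half-site ablations.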
As to CCTCGGAGGACACCAGGAGGTCAGAGCTGCCAGA, the PBM binding z-score is 1.99.
For CTCGAAAGGTCAGTTGAGGTGAGTATACGGATAA the value was 4.7.
For CGTCCGAGGTCAATGCTAGGTCAGTGAAAGCATT the value was 5.63; for TCTCGGAGGACACGAAAGGTCAGAACTCGACATC, 3.19; for ATATGTAGGTAAGGGTCATTCAGAAAGTAGGGAA, 4.1.
With CTATGTAGGTTAAGGGGGTCAATCAGTTTGAAAG the figure was 7.09.
Sequence CCTACTGGGCCATTAAGAGGTCATTGATCATATG gave a PBM binding z-score of 3.95.
In the case of ATATGTAGGTTTGGGTCATTCAGAAAGTAGGGAA, the PBM binding z-score turned out to be 2.04.
The sequence CCTACAGGGCCAAGGTCATTGATCAGTCAAAGCA showed a PBM binding z-score of 3.39.
For TCGAGTAGGTTACGGGGGCATCCAGGGATGAAGA, the PBM binding z-score turned out to be 3.51.
Take CGAACTAGGTCACCAGGACTGTGAAGAGGTTGGA: the PBM binding z-score was 2.26.
For CAAACTAGGTCACAGAGGTTAAAGTCCGTGCGTA the value was 6.72; for CGAACTAGGTCACCAGGGCAGTGAAGAGGTTGGA, 2.32.
With CGAACTAGGTCACCAGGACAGTGCAGAGGTTGGA the figure was 2.28.
For ATCTCTAGGTTAAAGTTCAGTGAATCCCGAGGAT the value was 2.76.
CCAACTAGGTCATTGACAGGACAGTGAATAGTAA yielded a PBM binding z-score of 2.29.
Consider ATGGAAAGGTCGTGAGGTGAGTATACAGAAAGGC, for which the PBM binding z-score is 4.
With GATACAGGGTCAGCTTGAGGCCAGAGTATGGAAA, the PBM binding z-score stood at 3.33.
For TCTGCTAGGTCAGTTGGGCAGCTAACGAGCTGCC the value was -0.0977; for TCTCGGAGGACACGAAACGTCAGAGCTCGACATC, -0.163; for TAGCCTAGGTCATTGGACCAGTATAGTACGCATC, 2.08.
For TAGCCTAAGTCATGGGCCAGTATACCACGCGAAC the value was -0.25.
On to GATCCAGGGTCAGCTAGAGGCCAGAGTATGGAAA, for which the PBM binding z-score stood at 3.16.
ATCGAAAGGTGGACGAGGTGAGTATACACCGTTT gave a PBM binding z-score of 0.85.
In turn, ATCGAAAGGTCGAAGGAGAGTATACCCACCCGAA displayed a PBM binding z-score of 2.23.
CCTGCTAGGTCTATGGTCAGCTAAAGCAGCTCGC: the PBM binding z-score is -0.536.
For CCGAGTAGGTTACGAGGGAGCATTCAGTGCGAAT the value was 1.11; for CTTAGTTGGTCAAGGTCACACACGCTATAGGTAC, 4.52; for TCTCGGATGACACGAAAGGTCAGAGCTCGACATC, 2.94.
For CGAACTTGGTCACCAGGACAGTGAAGAGGTTGGA the value was 0.809; for CGAACTAGGTCACCAGGACAGTCAAGAGGTTGGA, 2.18; for CGTACTAGGTCACCAGGACAGTGAAGAGGTTGGA, 1.93.
Consider CGAACTAGGTCACCAGGACAGTGAAGAGGTTGGA, for which the PBM binding z-score is 1.93.
Take TCGAGTAGGTTACGGGGGCATACAGGGATGAAGA: the PBM binding z-score was 3.54.
With ATCGAAAGGTCGTGAGGTGAGTTTACAGAAAGGC the figure was 4.49; with CGAACTAGGTCACCAGGACAGTAAAGAGGTTGGA, 2.05.
CCTACTGGGCCATTCAGAGGTCATTGTTCATATG had a PBM binding z-score of 3.9.
On to CGAACTAGGTCACCAGGACAGCGAAGAGGTTGGA, for which the PBM binding z-score amounted to 1.88.
With GGTACGAGGGCAAAGTTGATAGCATCTGTCGACG the figure was 1.14; with CGTCCAAGGTCAGCAGGTGAGTGAAAGCGACGTG, 2.67.
